Assay results as given in ChEMBL document CHEMBL2218924, “A broad activity screen in support of a chemogenomic map for kinase signalling research and drug discovery” (Biochem J, 2013).

molecular target: Protein-tyrosine kinase 6 (Homo sapiens) (UniProt Q13882); details: at 10 µM
Sequence (Q13882 whole entry, looked up): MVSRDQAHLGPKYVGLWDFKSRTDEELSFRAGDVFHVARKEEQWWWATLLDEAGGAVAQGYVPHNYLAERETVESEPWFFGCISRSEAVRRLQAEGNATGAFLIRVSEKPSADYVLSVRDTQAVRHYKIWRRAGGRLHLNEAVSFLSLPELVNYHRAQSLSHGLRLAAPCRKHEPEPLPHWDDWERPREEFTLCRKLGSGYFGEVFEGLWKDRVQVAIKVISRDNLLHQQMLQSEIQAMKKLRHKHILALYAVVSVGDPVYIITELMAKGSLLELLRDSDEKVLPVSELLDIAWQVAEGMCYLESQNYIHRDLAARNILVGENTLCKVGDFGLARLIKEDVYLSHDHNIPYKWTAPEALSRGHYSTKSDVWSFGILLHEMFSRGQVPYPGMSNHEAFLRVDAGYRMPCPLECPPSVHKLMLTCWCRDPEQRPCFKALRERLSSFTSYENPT

SMILES | residual activity
Cc1cc(C)c(/C=C2\C(=O)Nc3ccccc32)[nH]1 | 104%
Nc1nccc(-c2c(-c3ccc(F)cc3)ncn2C2CCNCC2)n1 | 30%
COc1ccc2c(c1)c(C1=C(c3c[nH]c4ccccc34)C(=O)NC1=O)cn2CCCN(C)C | 82%
Nc1ncnc2c1cnn2-c1ccccc1 | 96%
c1ccc(-c2cnc(Nc3ccc(OCCN4CCCC4)cc3)s2)cc1 | 34%
CCOc1nc(NC(=O)Cc2cc(OC)ccc2OC)cc(N)c1C#N | 50%
N#C/C(=C1/Nc2ccccc2S1)c1ccnc(NCCc2cccnc2)n1 | 37%
O=C(Nc1ccc(Cl)cc1)c1ccccc1NCc1ccncc1 | 1%
COc1cc2c(cc1OC)-c1n[nH]c(Nc3cccc(F)c3)c1C2 | 25%
NCCNc1ncc(C(N)=O)c(Nc2cccc(C(F)(F)F)c2)n1 | 14%
O=c1cc(N2CCNCC2)oc2c(-c3ccccc3)cccc12 | 99%
CSc1nc(-c2ccc(F)cc2)c(-c2ccnc(NC(C)c3ccccc3)c2)[nH]1 (stereo not given) | 89%
O=C1Cc2c([nH]c3ccc(Br)cc23)-c2ccccc2N1 | 72%
O=C1Cc2c([nH]c3ccc([N+](=O)[O-])cc23)-c2ccccc2N1 | 107%
O=c1c(-c2ccc(F)cc2)c(-c2ccncc2)[nH]n1-c1ccc(Cl)cc1 | 7%
O=c1cc(N2CCOCC2)oc2c(-c3ccccc3)cccc12 | 101%
COc1ccc(CNC(=O)Nc2ncc([N+](=O)[O-])s2)cc1 | 17%
O=C1Nc2ccccc2/C1=C\c1c(Cl)[nH]c2ccccc12 | 54%

molecular target: Tyrosine-protein kinase BTK (Homo sapiens) (UniProt Q06187); details: at 1 µM
Sequence (Q06187 whole entry): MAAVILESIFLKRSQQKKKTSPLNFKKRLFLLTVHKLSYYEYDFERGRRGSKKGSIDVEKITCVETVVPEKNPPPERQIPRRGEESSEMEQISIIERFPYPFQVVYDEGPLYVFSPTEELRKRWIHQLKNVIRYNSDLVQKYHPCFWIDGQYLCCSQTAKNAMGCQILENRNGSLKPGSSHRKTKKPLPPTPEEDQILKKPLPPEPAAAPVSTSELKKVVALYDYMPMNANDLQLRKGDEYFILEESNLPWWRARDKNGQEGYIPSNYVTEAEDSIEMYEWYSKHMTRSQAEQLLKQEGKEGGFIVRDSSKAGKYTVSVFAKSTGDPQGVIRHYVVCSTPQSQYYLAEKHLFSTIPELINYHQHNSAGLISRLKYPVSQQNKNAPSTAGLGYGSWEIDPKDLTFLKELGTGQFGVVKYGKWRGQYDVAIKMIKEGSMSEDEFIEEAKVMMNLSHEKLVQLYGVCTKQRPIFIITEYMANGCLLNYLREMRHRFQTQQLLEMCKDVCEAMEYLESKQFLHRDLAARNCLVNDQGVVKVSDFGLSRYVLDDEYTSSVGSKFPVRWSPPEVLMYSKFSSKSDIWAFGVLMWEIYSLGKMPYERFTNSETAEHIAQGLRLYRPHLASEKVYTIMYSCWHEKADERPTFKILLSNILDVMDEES

SMILES | residual activity
O=C1NC(=O)C(c2c[nH]c3ccccc23)=C1c1c[nH]c2ccccc12 | 100%
O=C(Nc1nc2ccccc2n1CCN1CCOCC1)c1cccc([N+](=O)[O-])c1 | 100%
Nc1ncnc2c1cnn2-c1ccccc1 | 94%
CN([C@@H](Cc1ccc(OS(=O)(=O)c2cccc3cnccc23)cc1)C(=O)N1CCN(c2ccccc2)CC1)S(=O)(=O)c1cccc2cnccc12 | 100%
CCOc1nc(NC(=O)Cc2cc(OC)ccc2OC)cc(N)c1C#N | 81%
N#C/C(=C1/Nc2ccccc2S1)c1ccnc(NCCc2cccnc2)n1 | 96%
COc1cc2c(cc1OC)-c1n[nH]c(Nc3cccc(F)c3)c1C2 | 22%
NC(=O)c1cccc(-c2cc(Nc3ccc(OC(F)(F)F)cc3)ncn2)c1 | 96%
CSc1nc(-c2ccc(F)cc2)c(-c2ccnc(NC(C)c3ccccc3)c2)[nH]1 (stereo not given) | 90%
O=C1C(Cl)=C(N2C(=O)CCC2=O)C(=O)c2ccccc21 | 91%
Fc1ccc(-c2nc3n(c2-c2ccncc2)CCS3)cc1 | 100%
COc1ccc(CNC(=O)Nc2ncc([N+](=O)[O-])s2)cc1 | 42%
